Potency and affinity values are given separately. Inconclusive results are not listed. Values without a mark were called inactive. The rule behind the calls is not given here.
target: CAAX prenyl protease 1 (Saccharomyces cerevisiae (strain ATCC 204508 / S288c)) (UniProt P47154); experiment: Ste24 protease inhibitors, dose response, biochemical, S. cerevisiae, plate reader, cherry-pick (AID 488815); conditions: yeast Ste24 protease activity; series mostly up to 10 µM; activity change, negative = inhibition: at the top concentration;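 note: 0% = neutral control wells and -100% = no enzyme wells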
Sequence (P47154 whole entry, looked up): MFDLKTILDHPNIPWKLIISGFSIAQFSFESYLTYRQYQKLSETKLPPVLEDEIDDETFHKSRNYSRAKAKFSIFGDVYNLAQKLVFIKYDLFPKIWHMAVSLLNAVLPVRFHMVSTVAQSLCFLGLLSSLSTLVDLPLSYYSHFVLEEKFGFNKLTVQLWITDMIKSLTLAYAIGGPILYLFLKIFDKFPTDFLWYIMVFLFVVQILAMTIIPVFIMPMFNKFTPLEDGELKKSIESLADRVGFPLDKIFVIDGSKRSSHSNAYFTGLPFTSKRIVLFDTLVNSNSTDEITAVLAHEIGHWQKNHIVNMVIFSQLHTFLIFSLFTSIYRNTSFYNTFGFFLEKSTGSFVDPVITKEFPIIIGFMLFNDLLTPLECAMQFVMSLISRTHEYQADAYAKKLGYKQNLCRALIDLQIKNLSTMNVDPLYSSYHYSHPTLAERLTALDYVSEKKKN

Row | SMILES | activity change, negative = inhibition [%]
1 | COc1cc(-c2nc3ccccn3c2/N=C/c2cccc(OC)c2O)ccc1O | -6.59
2 | CCN(CC)c1ccc(C(=O)c2ccccc2C(=O)O)c(O)c1 | 13
3 | Cc1nc(-c2ccc(Cl)cc2)sc1C1(C)CC(c2ccccc2Br)=NO1 (centres undefined) | 29.5
4 | Cc1ccccc1NS(=O)(=O)c1ccc(C(=O)NCC(c2ccccc2)N(C)C)cc1 (centres undefined) | 11.8
5 | COc1ccc(C)cc1NC(=O)CCC(=O)Nc1ccc2nc(N3CCN(C)CC3)cc(C)c2c1 | -16.4
6 | CCn1c(C)nc2c(=O)oc3ccccc3c21 | 4.3
7 | COc1cccc(C(=O)Nc2nnc(SCC(=O)NC3CCCC3)s2)c1 | -14.9
8 | O=S(=O)(c1ccccc1)c1nc(-c2ccco2)oc1N1CCCCC1 | 13.8
9 | Cc1nc2c(C)cccn2c(=O)c1NC(=O)COc1ccccc1 | -175
10 | CCn1c(COc2cccc(C)c2)nnc1SCC(=O)NC1CCCC1 | 18.5
11 | CN(C(=O)COC(=O)c1cn(-c2ccccc2)nc1-c1ccccc1)C1CCS(=O)(=O)C1 (centres undefined) | 17.9
12 | C=C(C)CSc1nc2sc3c(c2c(=O)n1-c1ccc(OC)cc1)CCN(C)C3 | 27.2
13 | CC(=O)N1c2ccc([N+](=O)[O-])cc2NC(=O)CC1C (centres undefined) | 3.56
14 | Cc1ccc(S(=O)(=O)c2cn(C)c3cc(N4CCOCC4)c(F)cc3c2=O)cc1 | -85.1
15 | COc1ccc(-c2cc(C(=O)NCCCN3CCCC3=O)c3ccccc3n2)cc1 | 49.3
16 | Cc1cccc(NC(=O)c2cc(S(=O)(=O)N3CCCCC3)c[nH]2)c1C | 15.9
17 | CC(C)C[C@H](NC(=O)c1nc[nH]c1C(=O)N1CCNCC1)C(=O)OCc1ccccc1 | 22.1
18 | O=C(Nc1sc2c(c1C(=O)c1ccc(Cl)cc1)CCCC2)c1cccnc1 | 18.3
19 | CC1CCN(C(=O)C2CCN(S(=O)(=O)c3ccc(-n4cnnn4)cc3)CC2)CC1 | 16.5
20 | CC(C)N1CCN(Cc2ccc(OCc3ccccc3)cc2)CC1CCO (centres undefined) | 15.4

Row | SMILES | activity change, negative = inhibition [%]
21 | COCCN1C(=O)/C(=C/c2ccc(Oc3ccc([N+](=O)[O-])cn3)c(OC)c2)SC1=Nc1ccccc1 | 2.64
22 | CCN1CCN(CC(O)COc2ccc3c(C)cc(=O)oc3c2)CC1 (centres undefined) | 34.4
23 | Cc1cc(N)c2cc(NC(=O)/C=C/c3ccccc3Cl)ccc2n1 | -21.1
24 | COc1ccc2[nH]c(C(=O)NCCCn3ccnc3)cc2c1 | 40.5
25 | CC(C)c1c(C(=O)N/N=C/c2cccc3ccccc23)nnn1-c1nonc1N | 11.6
26 | CCOc1ccc(-c2c(C(=O)N/N=C/c3cccs3)nnn2-c2nonc2N)cc1 | 20.5
27 | Nc1c(C(=O)Nc2cccc(C(=O)O)c2)sc2nc3c(cc12)CCCC3 | -6.49
28 | CCCCNC(=S)NNC(=O)CCn1cc(C)cn1 | 35.5
29 | CCN(CC)CCN(C(=O)c1ccc2ccccc2c1)c1nc2ccc(F)cc2s1 | 18.9
30 | O=C(O)CCCC[C@@H]1SC[C@@H]2NC(=O)N[C@@H]21 | 9.1
31 | O=C(C1CCC(=O)N(C2CC2)C1)N1CCN(c2ccccc2Cl)CC1 (centres undefined) | 18.6
32 | COc1cc2c(cc1OC)C(C)N(C(=O)c1cc3c(=O)oc4ccc(C)cc4c3s1)CC2 (centres undefined) | 15.4
33 | Cn1c(CN2CCOCC2)c(C#N)c2ccccc21 | 36.1
34 | Cc1nc(SC(C(=O)c2ccccc2)c2ccccc2)nc2ccccc12 (centres undefined) | 23
35 | COc1cc(-c2nc3ccccn3c2/N=C/c2cc(OC)c(OC)c(OC)c2)ccc1O | -1.51
36 | c1ccc(CNc2nc(N3CCN(Cc4ccccc4)CC3)nc3ccccc23)cc1 | 22
37 | O=C(COc1ccccc1)Nc1cccc(-c2nc3cc4ccccc4cc3[nH]2)c1 | 10.7
38 | CSc1ccc(C(=O)C2CCCN(C(=O)c3cccnc3SC)C2)cc1 (centres undefined) | 16.5
39 | Cc1cccc(NS(=O)(=O)c2ccc(C)c(C(=O)OCC(=O)Nc3cc(C)on3)c2)c1 | 6.86
